A short description of assay [1]: APR_HepG2_CellLoss_72hr: Apredica 72-hour HepG2 Assay for Cell Loss (AID 2282915). The conditions noted are these: high-content imaging. Put shortly:
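Cell number comes from Hoechst 33342-labelled nuclei, imaged at 20x after 3.7% formaldehyde fixation. Dosing was 0.39–200 uM, ten concentrations in duplicate, 0.5% DMSO final, for 72 h. Bidirectional fit relative to DMSO baseline.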

A short description of assay [2]: APR_HepG2_P-H2AX_72hr: Apredica 72-hour HepG2 Assay for H2AX Phosphorylation (AID 2282916).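 Further: phospho-histone H2A.x immunostain intensity per cell marking DNA damage.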 The conditions noted are these: imaging, actives raise or lower the signal. Put shortly: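 HepG2 human liver cells were exposed for 72 hr to compounds at 0.39–200 uM (10 concentrations, duplicate per plate) in 0.5% v/v DMSO. Fixed, permeabilized cells were immunolabeled for phospho-histone H2A.x with Hoechst 33342 and imaged by HCS fluorescence; bidirectional fit versus DMSO.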

A short description of assay [3]: APR_HepG2_MitoMembPot_72hr: Apredica 72-hour HepG2 Assay for Mitochondrial Membrane Potential (AID 2282917). The conditions noted are these: imaging, actives raise or lower the signal. Put shortly:
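Membrane potential read by MitoTracker Red CMXRos (250 nM, 30 min, pre-fixation) fluorescence imaging of HepG2 after 72 hr exposure. Ten concentrations, 0.39–200 uM, duplicate wells, 0.5% DMSO; fitted in both directions against DMSO baseline.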

The nature of assay [4]: APR_HepG2_MicrotubuleCSK_72hr: Apredica 72-hour HepG2 Assay for Microtubule CSK Stabilty (AID 2282919). The conditions noted are these: HepG2 microtubule cytoskeleton, high-content imaging, actives raise or lower the signal. The procedure, abridged:
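Read-out is tubulin fluorescence intensity from high-content imaging of HepG2 cells, with nuclei identified by Hoechst 33342. Treatment lasts 72 h at 0.39–200 uM, and curves are fitted bidirectionally against the DMSO negative control.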

Assay [5] in a line: APR_HepG2_P-H2AX_24hr: Apredica 24-hour HepG2 Assay for H2AX Phosphorylation (AID 2282920). The conditions noted are these: high-content imaging, actives raise or lower the signal. Put shortly: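 HepG2, 24 hr, cpd 0.39–200 uM (10 conc, duplicate), DMSO 0.5% v/v final. Fix 3.7% formaldehyde, Triton X-100 permeabilize, anti-phospho-H2A.x 1:200 + Hoechst 2 ug/mL. Imaged, bidirectional fit vs DMSO.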

The nature of assay [6]: APR_HepG2_StressKinase_72hr: Apredica 72-hour HepG2 Assay for Stress Kinase (AID 2282921). The conditions noted are these: HepG2 stress kinase (phospho-c-Jun) imaging, actives raise or lower the signal. The procedure, abridged: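 Cells were exposed for 72 h to ten concentrations (0.39–200 uM, duplicate) at 0.5% v/v DMSO final, then fixed with 3.7% formaldehyde, permeabilized and immunostained for phospho-c-Jun (Cy3 secondary) with Hoechst nuclear counterstain.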

Assay [7] can be described thus: APR_HepG2_StressKinase_24hr: Apredica 24-hour HepG2 Assay for Stress Kinase (AID 2282922). The conditions noted are these: HepG2 stress kinase (phospho-c-Jun) imaging, actives raise or lower the signal. Put shortly:
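HepG2, 24 hr dosing, 0.39–200 uM in duplicate, 0.5% DMSO; formaldehyde fix (3.7%), 0.5% Triton X-100; anti-phospho-c-Jun + Cy3 secondary, Hoechst counterstain; ArrayScan imaging; bidirectional curve fit vs DMSO baseline.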

Assay [8] in a line: APR_HepG2_p53Act_72hr: Apredica 72-hour HepG2 Assay for p53 Activation (AID 2282923).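 Further: average cellular p53 protein immunofluorescence intensity in HepG2 cells.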 The conditions noted are these: high-content imaging, actives raise or lower the signal. The procedure, abridged: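 Cells were dosed for 72 hr with compounds at 0.39–200 uM in duplicate (final DMSO 0.5% v/v), then fixed in 3.7% formaldehyde, permeabilized with Triton X-100 and immunostained for p53 (Cy5) with Hoechst 33342 nuclear counterstain.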

Assay [9] can be described thus: APR_HepG2_NuclearSize_72hr: Apredica 72-hour HepG2 Assay for Nuclear Size (AID 2282925). The conditions noted are these: high-content imaging, actives raise or lower the signal. The procedure, abridged: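 HepG2; cpd 0.39–200 uM, 10 conc, duplicate; 72 h; DMSO 0.5% v/v; fix 3.7% formaldehyde 30 min RT; Triton permeabilization; Hoechst 2 ug/mL; HCS imaging 20x; nuclear diameter; gain/loss fit vs DMSO.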

Assay [10] is described as follows: ATG_CRE_CIS: Attagene CIS-FACTORIAL HepG2 Assay for human cAMP Responsive Element (CRE) binding protein 3 (AID 2282926). The conditions noted are these: HepG2 CRE cis-reporter, Attagene multiplexed mRNA; actives raise or lower the signal. The procedure, abridged:
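Human liver HepG2, transient MRTU transfection, 24 h compound exposure. Total RNA → oligo(dT) RT → PCR → 6-FAM primer extension → HpaI cut → CE. Activity called both directions vs DMSO.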

Assay [11] deals with CCAAT/enhancer-binding protein beta (Homo sapiens) (UniProt P17676). Put plainly: ATG_C_EBP_CIS: Attagene CIS-FACTORIAL HepG2 Assay for human CCAAT/Enhancer Binding Protein (C/EBP) beta (AID 2282927). The conditions noted are these: HepG2 Attagene cis-factorial transcription factor reporter; actives raise or lower the signal. The procedure, abridged: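 Changes in reporter mRNA, rather than exogenous chimeric receptor activity, reflect native C/EBP signalling in transfected HepG2 cells dosed for 24 h; transcripts are detected by RT-PCR and capillary electrophoresis.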
CCAAT/enhancer-binding protein beta (Homo sapiens), sequence (P17676 whole entry, looked up): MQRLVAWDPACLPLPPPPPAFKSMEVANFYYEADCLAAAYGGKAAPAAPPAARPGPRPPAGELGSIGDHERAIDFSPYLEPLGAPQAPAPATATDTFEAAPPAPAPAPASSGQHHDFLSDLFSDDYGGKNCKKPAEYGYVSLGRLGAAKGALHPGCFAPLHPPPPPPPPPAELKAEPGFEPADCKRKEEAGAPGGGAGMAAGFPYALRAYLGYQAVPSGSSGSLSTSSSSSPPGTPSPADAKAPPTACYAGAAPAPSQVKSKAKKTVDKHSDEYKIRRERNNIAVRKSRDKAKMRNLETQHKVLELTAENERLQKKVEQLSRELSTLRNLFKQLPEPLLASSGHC

Assay [12] is described as follows: ATG_CMV_CIS: Attagene CIS-FACTORIAL HepG2 Assay for human CMV (Internal Marker) (AID 2282928).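 Further: endpoint acts as a background internal control marker rather than a target.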 The conditions noted are these: HepG2 CMV promoter reporter, transcription factor profiling; actives raise or lower the signal. Put shortly: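 HepG2 cells transiently transfected with multiple cis-regulated reporter units; 24 h compound exposure. Reporter mRNA quantified by RT-PCR, 6-FAM primer-extension labeling, HpaI digestion and capillary electrophoresis; bidirectional fitting against DMSO baseline.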

Assay [13] is described as follows: ATG_DR4_LXR_CIS: Attagene CIS-FACTORIAL HepG2 Assay for human Liver X Receptor (LXR), DR4 submotif (AID 2282929). The conditions noted are these: HepG2 Attagene DR4 cis-reporter, mRNA transcription; actives raise or lower the signal. Put shortly: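 Endogenous factor activity at a DR4 cis-element is read as reporter mRNA in transiently transfected HepG2 cells. Exposure lasts 24 h; transcripts are amplified, fluorescently labelled and sized by capillary electrophoresis, with DMSO as baseline.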

Assay [14] addresses Aryl hydrocarbon receptor (Homo sapiens) (UniProt P35869). Put plainly: ATG_Ahr_CIS: Attagene CIS-FACTORIAL HepG2 Assay for human Aryl Hydrocarbon Receptor (Ahr) (AID 2282930). The conditions noted are these: HepG2 AhR cis-factorial reporter transcription; actives raise or lower the signal. Put shortly:
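HepG2, transient MRTU (cis) transfection, 24 h exposure. RNA → cDNA → PCR → 6-FAM primer extension → HpaI 2 h 37 C → CE. Fit: bidirectional, DMSO baseline.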

Assay [15] can be described thus: ATG_AP_1_CIS: Attagene CIS-FACTORIAL HepG2 Assay for human Activator Protein 1 (AP-1) (AID 2282931). The conditions noted are these: HepG2 Attagene cis-factorial AP-1 reporter mRNA; actives raise or lower the signal. The procedure, abridged:
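Fluorescence of labelled PCR fragments separated by capillary electrophoresis gives reporter mRNA levels. HepG2 with transfected cis-regulated reporter units, 24 h exposure; DMSO serves as baseline for bidirectional curve fits.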

The nature of assay [16]: ATG_AP_2_CIS: Attagene CIS-FACTORIAL HepG2 Assay for human Activator Protein 2 (AP-2) (AID 2282932). The conditions noted are these: HepG2 AP-2 cis-reporter, Attagene transcription factor profiling; actives raise or lower the signal. The procedure, abridged:
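Step one: transient transfection of HepG2 with reporter transcription units. Step two: 24 h chemical exposure. Step three: RNA extraction, RT-PCR, labelled fragment analysis by capillary electrophoresis; DMSO serves as baseline.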

In assay [17] the target is Retinoic acid receptor alpha (Homo sapiens) (UniProt P10276). Put plainly: ATG_DR5_RAR_CIS: Attagene CIS-FACTORIAL HepG2 Assay for human Retinoic Acid Receptor Alpha (RARE), DR5 submotif (AID 2282934). The conditions noted are these: HepG2 Attagene cis-factorial RARE DR5 reporter, mRNA; actives raise or lower the signal. The procedure, abridged: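 HepG2, transient cis-reporter transfection, 24 h exposure. mRNA readout: RT-PCR, FAM label, HpaI cut, capillary electrophoresis. DMSO baseline, gain/loss fitting.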
Retinoic acid receptor alpha (Homo sapiens), sequence (P10276 whole entry, looked up): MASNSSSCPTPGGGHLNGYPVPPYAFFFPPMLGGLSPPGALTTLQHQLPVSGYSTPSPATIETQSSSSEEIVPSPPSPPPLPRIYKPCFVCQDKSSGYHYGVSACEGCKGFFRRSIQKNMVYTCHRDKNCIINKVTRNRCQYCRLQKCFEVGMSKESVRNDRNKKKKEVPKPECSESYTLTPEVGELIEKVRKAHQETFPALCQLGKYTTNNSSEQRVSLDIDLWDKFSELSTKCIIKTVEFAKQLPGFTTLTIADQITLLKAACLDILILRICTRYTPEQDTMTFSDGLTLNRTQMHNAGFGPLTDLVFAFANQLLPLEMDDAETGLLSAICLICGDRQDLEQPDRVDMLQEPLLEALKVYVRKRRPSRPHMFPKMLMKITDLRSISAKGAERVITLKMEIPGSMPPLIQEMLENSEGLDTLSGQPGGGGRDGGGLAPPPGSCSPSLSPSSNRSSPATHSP

The nature of assay [18]: ATG_BRE_CIS: Attagene CIS-FACTORIAL HepG2 Assay for human Bone Morphogenetic Protein (BMP) Response Element (BRE) (AID 2282933). The conditions noted are these: HepG2 BMP response element reporter, Attagene transcription factor profiling; actives raise or lower the signal. Put shortly:
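Read-out: reporter mRNA induction quantified by RT-PCR and capillary electrophoresis after 24 h chemical exposure of transfected HepG2 cells. Endogenous factor activity on the BMP response element; gain or loss fitted against DMSO baseline.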

Assay [19] in a line: APR_HepG2_MitoticArrest_72hr: Apredica 72-hour HepG2 Assay for Mitotic Arrest (AID 2282918). The conditions noted are these: high-content imaging, actives raise or lower the signal. The procedure, abridged:
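Read-out is phospho-histone H3 immunofluorescence with Hoechst nuclear segmentation, imaged at 20x. Human HepG2 liver cells received ten concentrations (0.39–200 uM, final DMSO 0.5% v/v) for 72 hr before fixation. Gain or loss of signal was fitted relative to DMSO.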

Assay [20] in a line: APR_HepG2_MitoMass_72hr: Apredica 72-hour HepG2 Assay for Mitochondrial Mass (AID 2282924).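 Further: MitoTracker Red CMXRos stain intensity per cell imaged as mitochondrial mass.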 The conditions noted are these: high-content imaging, actives raise or lower the signal. Put shortly: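 HepG2, 72 hr cmpd, 10 conc 0.39–200 uM in dup, DMSO 0.5% v/v. MitoTracker Red CMXRos 250 nM 30 min pre-fix; formaldehyde 3.7% fix 30 min RT. HCS imaging, gain/loss fit vs DMSO.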

Molecules are shown by their SMILES. Values joined by “and” are separate entries in the source; they are usually repeats but may differ in a detail not shown here. Equal values may be shown once. Some compounds were tested as several samples or in several runs, with calls that do not always agree. Active and inactive are the calls of the source. How the source made its calls: active means hit-call score of the fitted dose curve at least 0.9, where 1 is the maximum; inactive means score below 0.9.

Aryl hydrocarbon receptor (Homo sapiens), sequence (P35869 whole entry, looked up): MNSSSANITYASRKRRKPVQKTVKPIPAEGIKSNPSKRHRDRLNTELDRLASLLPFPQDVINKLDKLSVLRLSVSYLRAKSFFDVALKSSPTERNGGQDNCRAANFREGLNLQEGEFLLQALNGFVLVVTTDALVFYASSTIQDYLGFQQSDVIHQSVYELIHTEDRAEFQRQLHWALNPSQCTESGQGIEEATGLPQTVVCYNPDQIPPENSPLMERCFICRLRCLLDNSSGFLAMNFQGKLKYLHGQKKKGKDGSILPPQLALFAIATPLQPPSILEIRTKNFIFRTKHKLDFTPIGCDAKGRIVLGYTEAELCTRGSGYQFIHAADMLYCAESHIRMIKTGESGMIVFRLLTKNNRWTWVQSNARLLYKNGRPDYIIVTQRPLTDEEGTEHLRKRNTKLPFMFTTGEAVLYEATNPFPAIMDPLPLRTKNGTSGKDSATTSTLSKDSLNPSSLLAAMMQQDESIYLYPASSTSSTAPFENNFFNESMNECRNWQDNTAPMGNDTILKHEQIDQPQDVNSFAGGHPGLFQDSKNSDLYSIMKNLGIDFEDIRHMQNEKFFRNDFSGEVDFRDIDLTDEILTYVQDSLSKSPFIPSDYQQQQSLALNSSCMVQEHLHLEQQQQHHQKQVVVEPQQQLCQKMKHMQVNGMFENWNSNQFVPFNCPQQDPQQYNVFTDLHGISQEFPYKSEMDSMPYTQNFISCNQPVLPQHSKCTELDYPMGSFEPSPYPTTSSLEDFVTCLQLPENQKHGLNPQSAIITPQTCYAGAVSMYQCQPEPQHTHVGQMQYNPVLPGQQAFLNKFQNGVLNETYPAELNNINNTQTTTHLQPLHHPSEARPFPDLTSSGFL

Take `CC(C)C1(C)N=C(c2nc3ccccc3cc2C(=O)O)NC1=O` (stereo unspecified): the compound was classed as inactive in [1], in [2], in assay [3], in assay [4], in [5] and in assay [6]. Besides, the outcome in assay [7], in [8], in assay [9], in assay [10], in assay [11] and in [12] was inactive. The outcome in assay [13], in assay [14], in assay [15], in assay [16] and in [17] was inactive.

As for `COC(=O)C=C(C)OP(=O)(OC)OC`, the call in assay [1], in assay [2], in assay [3], in [4], in assay [5] and in assay [6] was inactive. Also, the compound was called inactive in assay [7], in [8], in assay [9], in [10], in assay [11] and in assay [12]. The outcome in [13], in assay [14], in assay [15], in assay [16], in [18] and in assay [17] was inactive.

Take `CCCCOC(=O)c1ccccc1C(=O)OCCCC`: the result in assay [2], in assay [3], in assay [19], in assay [4], in assay [5] and in [6] was inactive. Besides, the outcome in assay [7], in assay [8], in assay [20], in assay [9], in assay [10] and in assay [11] was inactive. Further, the call in assay [12], in assay [13], in assay [14], in assay [15], in assay [16] and in assay [18] was inactive. Besides, the result in assay [17] was inactive. Further, the AC50 – broadly, the concentration giving half of the maximal activity seen – in assay [13] is 177 µM (active); in [15] it was 68.2 µM (active) and 85.6 µM (active).

The values above are taken from PubChem BioAssay (EPA / NIEHS).
